Compounds with a hit are over-represented: about 3.5% of the library has one in this group of screens.
Myeloid diff 2 = promotes myeloid progenitor differentiation; ER-HoxA9 myeloid progenitors, lysozyme-GFP differentiation, flow cytometry; calls only at 10 µM; hit rate 1% among 360,000; AID 624256;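 active = normalized GFP-positive differentiation at or above the plate's own cutoff, the solvent-only control mean plus 3 SD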;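 note: cells exposed to compound for four days before flow analysis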
M1 ag = human M1 muscarinic receptor agonism; P11229; CHO-K1 hM1, Fluo-8 calcium fluorescence, agonist mode; 0% DMSO, 100% acetylcholine EC100; activation, % at 3 µM; AID 588814; hit rate 0.33% among 360,000;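 active = activation above the run's mean compound activation plus 3 SD, cut at about 16% in these data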;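 note: peak over basal fluorescence ratio within a 140 s kinetic read after compound addition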
Target sequence (P11229 whole entry, looked up): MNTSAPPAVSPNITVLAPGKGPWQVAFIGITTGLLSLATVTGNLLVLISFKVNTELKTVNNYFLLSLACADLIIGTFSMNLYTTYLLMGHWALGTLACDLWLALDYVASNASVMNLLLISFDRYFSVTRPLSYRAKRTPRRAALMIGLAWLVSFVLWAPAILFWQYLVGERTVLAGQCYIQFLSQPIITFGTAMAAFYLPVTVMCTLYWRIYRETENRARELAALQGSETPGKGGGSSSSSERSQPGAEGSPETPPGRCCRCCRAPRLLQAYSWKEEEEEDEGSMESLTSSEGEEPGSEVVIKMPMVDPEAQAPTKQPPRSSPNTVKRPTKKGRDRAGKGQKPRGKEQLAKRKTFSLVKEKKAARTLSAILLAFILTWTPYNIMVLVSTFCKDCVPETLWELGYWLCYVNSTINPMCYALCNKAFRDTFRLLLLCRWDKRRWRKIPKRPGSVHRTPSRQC
SKN-1 inh = inhibitors of C. elegans SKN-1. C. elegans VP596 Pgst-4::GFP/RFP ratio, acrylamide-induced, 24 h. inhibition, % at 21.8 µM. hit rate 0.49% among 360,000;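 active = interference check ratio from 0.5 to 1.5 plus GFP to RFP signal ratio inhibition reaching or exceeding a fixed threshold, cut at about 30% in these data, passing the limit was not always enough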
CHRM1 PAM = potentiates human M1 receptor response to acetylcholine | hit rate 0.088% among 360,000 | P11229 | activation, % at 3 µM | CHO-K1 hM1, Fluo-8 calcium fluorescence, ACh EC20; 0% = ACh EC20, 100% = maximal ACh; in the data active = activation above about 19%, passing the limit was not always enough
ATG4B inh = inhibitors of human ATG4B cysteine protease. Q9Y4P1. ATG4B cleavage of LC3-PLA2, NBD-HPC fluorescence, 1 h. inhibition, % at 8.33 µM. hit rate 0.51% among 340,000. AID 504462; in the data active = inhibition above about 40%
CHRM1 antagonist = human CHRM1 antagonism; P11229; CHO-K1 hM1, Fluo-8 calcium fluorescence, ACh EC80 antagonist; inhibition, % at 3 µM; hit rate 1.3% among 360,000;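 active = percent inhibition above its own plate's cutoff, namely the mean of that plate's compound wells plus 3 SD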;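 note: peak over basal fluorescence ratio during 140 s after agonist addition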
Numbers stand for hits; 0 = inactive; - = not tested or not shown; + = active, no number.

SMILES | Myeloid diff 2 | M1 ag | SKN-1 inh | CHRM1 PAM | ATG4B inh | CHRM1 antagonist
c1ccc(-c2cnc(-c3ccccc3)nn2)cc1 | 0 | 0 | 52 | 0 | 0 | 0
Cn1c(CCNC(=O)c2ccccc2F)nnc1SCc1nc2ccccc2c(=O)[nH]1 | 0 | 0 | 0 | 30 | 0 | 0
Cc1ccc(C)c(S(=O)(=O)NCc2ccc(C(=O)N3CCN(C)CC3)cc2)c1 | 0 | 0 | 0 | 0 | 0 | 0
CC1(C(=O)NS(=O)(=O)c2ccc(F)cc2F)CCN1C(=O)C1(c2ccc(Cl)cc2)CCC1 (stereo not given) | 0 | 0 | 0 | 0 | - | 0
COc1cc(C[C@@H]2C(=O)OC[C@H]2Cc2ccc(OC)c(OC)c2)ccc1O | 0 | 0 | 0 | 0 | 0 | 50
O=C(NCc1ccc(Cl)cc1)C1CCN(S(=O)(=O)c2ccc(N3CCCC3=O)cc2)CC1 | 0 | 0 | 0 | 0 | 0 | 32.8
CC1CCCCN1C(=O)COC(=O)C1CCN(S(=O)(=O)c2c(Cl)cccc2Cl)CC1 (stereo not given) | 0 | 0 | 0 | 0 | 0 | 0
O=C1c2ccccc2-c2onc3ccc(NCc4ccco4)c1c23 | - | 36.4 | 0 | 0 | 0 | 43.6
CCc1nc2ccc(C(=O)Nc3cccc(NS(C)(=O)=O)c3)cn2c1N(C=O)CCC(C)C | + | 0 | 0 | 0 | - | 0
CCOC(=O)C1=C(C)NC(=O)NC1c1ccc(N(CC)CC)cc1 (stereo not given) | 0 | 0 | 0 | 0 | 0 | 30.0
Cc1oc(C)c2c(=O)ccc3c(c12)OC(N)=C(C#N)C3c1ccccc1 (stereo not given) | 0 | 0 | 48.1 | 0 | 0 | 0
COCCn1c(SCC(=O)Nc2ccc3[nH]c(=O)[nH]c3c2)nc2ccccc21 | 0 | 0 | 0 | 0 | 0 | 38
CCCN1CCN(CCCNC(=O)c2cc3c(=O)oc4ccc(C)cc4c3s2)CC1 | 0 | 21 | 0 | 0 | 0 | 0
COc1cc(C)ccc1OCC(=O)OCC(=O)c1[nH]c(C)c(C(C)=O)c1C | 0 | 0 | 0 | 0 | 0 | 0
CCOC(=O)[C@@H]1[C@H]2COc3cc(OC)ccc3[C@@H]2N2C(=O)N(c3ccc(Cl)cc3)C(=O)[C@]12C | 0 | 0 | 0 | 0 | 0 | 0
CC(=O)c1ccc(S(=O)(=O)N2CCN(CC(=O)Nc3ccccc3C(=O)NC3CC3)CC2)cc1 | 0 | 0 | 0 | 0 | 0 | 37.0
Cc1cccc(/C(N)=N/OC(=O)CCc2ccccc2)c1 | 0 | 0 | 0 | 0 | 0 | 31.5
Cc1nnc2sc(-c3ccc(NC(=O)CSc4ccc(Cl)cc4)cc3)nn12 | 0 | 0 | 0 | 0 | 0 | 0
O=C(NCc1ccccc1)C1C(=O)Nc2ccccc2C(=O)N1Cc1ccccc1 (stereo not given) | 0 | - | 0 | - | - | -
COc1cccc(-n2nc3c(=O)n(Cc4ccccc4Cl)nc(C)c3c2C)c1 | 0 | 0 | 0 | 0 | 0 | 0
O=C(CN1C(=O)COc2ccc(Cl)cc21)Nc1ccc2c(c1)OCCO2 | + | 0 | 0 | 0 | 0 | 0
Cc1ccc(-n2c(SCC(=O)Nc3ccc(C(=O)O)cc3)nnc2-c2ccncc2)cc1 | 0 | 0 | 0 | 0 | 0 | 0
Cc1ccc(C)n1-c1cccc(S(=O)(=O)N2CCOCC2)c1 | 0 | 0 | 0 | 0 | 0 | 0
Cc1cccc(C(=O)NC(=S)NNC(=O)c2cccs2)c1 | 0 | 19.2 | 0 | 0 | 0 | 0
O=[N+]([O-])c1ccc(NC2CCN(Cc3ccccc3)CC2)c([N+](=O)[O-])c1 | 0 | 0 | 0 | 0 | 0 | 0
SMILES | Myeloid diff 2 | M1 ag | SKN-1 inh | CHRM1 PAM | ATG4B inh | CHRM1 antagonist
O=C1N/C(=N\S(=O)(=O)c2ccccc2)S/C1=C\c1cc([N+](=O)[O-])ccc1O | 0 | 32 | 0 | 0 | 0 | 0
Cc1cc(C)nc(/N=C(\N)Nc2ccc(SC(F)F)cc2)n1 | 0 | 19 | 0 | 0 | 0 | 0
COc1ccc(C)cc1NC(=O)c1nnn(Cc2cc(C)ccc2C)c1N | 0 | 0 | 0 | 0 | 0 | 0
Cc1ccc(C(C)(C)C)c(OCCN2CCCC2)c1 | 0 | 0 | 0 | 0 | 0 | 67
COC(=O)[C@@H](NC(=O)NCc1cccs1)C(C)C | 0 | 0 | 0 | 0 | 0 | 0
CCCn1c(=O)c2c(C(=O)OCC)cc(-c3ccco3)nc2n(CCC)c1=O | 0 | 0 | 0 | 0 | 0 | 0
COc1ccccc1NC(=S)N1CCC(c2nc3ccccc3o2)CC1 | 0 | 0 | 0 | 0 | 0 | 0
CCOC(=O)C1=C(Cc2ccc(OC)cc2)C(=O)c2ccccc2C1=O | + | 0 | 0 | 0 | 0 | 36
COC(=O)c1[nH]c2ccc(Cl)cc2c1NC(=O)CCN1CCN(C2CCCCC2)CC1 | 0 | 0 | 0 | 0 | 0 | 62.3
O=C(C[N+]1(CC#Cc2ccccc2)CCCCC1)c1ccc(Cl)cc1 | 0 | 0 | 0 | 0 | 0 | 52.4
O=C(NC1(C(F)(F)F)OCCO1)c1ccc(F)cc1 | 0 | 0 | 0 | 0 | 0 | 0
O=[N+]([O-])c1ccc(C(=S)N2CCC(Cc3ccccc3)CC2)cc1 | 0 | 0 | 0 | 0 | 0 | 0
Cc1ccc(S(=O)(=O)N2CCN(C(=O)c3cc(-c4cccs4)nn3-c3ccccc3)CC2)cc1 | 0 | 0 | 0 | 0 | 0 | 0
C#CCN1CCc2onc(-c3ccccc3OC)c2C1=O | 0 | 0 | 0 | 0 | - | 0
CCOCCC(=O)Nc1ccc2c(c1)c(=O)n(C)n2Cc1cccc(C(F)(F)F)c1 | 0 | 0 | 0 | 32 | - | 0
O=C(c1ccco1)N1CCN(C(=O)c2cc(-c3ccncc3)nc3ccc(Br)cc23)CC1 | 0 | 0 | 0 | 0 | 0 | 0
O=c1c2ccccc2nc2n1C(CSCc1ccc(Cl)cc1Cl)CS2 (stereo not given) | 0 | 0 | 0 | 0 | 0 | 0
COC(=O)c1ccccc1NS(=O)(=O)c1ccc(F)cc1 | 0 | 0 | 0 | 0 | 0 | 0
CC(C)(C)OC(=O)N1CCCC(C(=O)Nc2cccc(C(=O)NCCc3ccccc3)c2)C1 (stereo not given) | 0 | 0 | 0 | 0 | 0 | 0
Cc1cnc(NC(=O)CC(C)c2ccccc2)s1 (stereo not given) | 0 | 0 | 35.1 | 0 | 0 | 0
CCCC1C(=O)N(Cc2ccccc2)C(=O)CC1C (stereo not given) | 0 | 0 | 0 | 0 | 0 | 0
CCc1nc2c(OCc3ccc(OC(F)F)cc3)cccn2c1N(C)C(=O)c1cccs1 | 0 | 0 | 0 | 0 | - | 0
CCCNC(=O)C1(C)CCN1C(=O)C/C=C/c1ccccc1 (stereo not given) | 0 | 0 | 0 | 0 | - | 0
O=C(O)c1cccc(C(=O)c2cccc3ccccc23)c1 | 0 | 0 | 0 | 0 | 0 | 0
OCC1OC(n2cnc3c(SCc4ccccc4)nc(NO)nc32)C(O)C1O (stereo not given) | 0 | 0 | 0 | 0 | - | 71
CCCNC(=O)Cn1c(=O)/c(=C/c2ccc(-c3cccc([N+](=O)[O-])c3)o2)s/c1=C\C(=O)C(C)(C)C | + | 0 | 0 | 0 | 0 | 0
O=C(COC(=O)CCNS(=O)(=O)c1ccccc1F)Nc1nnc(-c2ccccc2)o1 | 0 | 0 | 0 | 0 | 0 | 0

Assay outcomes from PubChem.
